Shown are actives, neighbours in structure and some others; about 32% of the full set was active somewhere.
CYP2C9 act: human CYP2C9 activators, primary screen, biochemical, luminescence. Cytochrome P450 2C9 (Homo sapiens), P11712. recombinant CYP2C9, luciferin-H conversion; stronger effect = higher value; factor 1 = untreated enzyme, 0 = blocked. hit rate 1.4% among 96,000. activation factor at 5 µM;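 active = activation factor of 2 or more for CYP2C9 at a 5 µM dose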;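 also: 0 = sulfaphenazole-blocked wells and 1 = vehicle-only wells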
Target sequence (P11712 whole entry, looked up): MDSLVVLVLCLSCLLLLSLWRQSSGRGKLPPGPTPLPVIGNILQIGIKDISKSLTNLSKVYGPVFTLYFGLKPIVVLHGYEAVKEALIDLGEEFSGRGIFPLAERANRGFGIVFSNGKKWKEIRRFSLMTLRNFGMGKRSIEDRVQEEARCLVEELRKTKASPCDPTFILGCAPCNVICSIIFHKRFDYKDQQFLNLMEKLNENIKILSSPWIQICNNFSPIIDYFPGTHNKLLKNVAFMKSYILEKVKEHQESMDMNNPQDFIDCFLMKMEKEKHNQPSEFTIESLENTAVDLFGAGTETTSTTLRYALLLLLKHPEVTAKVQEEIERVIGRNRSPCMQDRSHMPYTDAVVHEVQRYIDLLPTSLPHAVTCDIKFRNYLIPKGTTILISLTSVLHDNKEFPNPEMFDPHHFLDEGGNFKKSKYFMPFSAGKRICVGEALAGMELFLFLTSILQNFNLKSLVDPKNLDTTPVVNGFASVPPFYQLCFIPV
PostGolgi ctrl: growth inhibition of yeast control strain, primary screen, counter-screen for post-Golgi transport modulator project; efflux-deficient yeast background strain, growth absorbance A615, 16 h; inhibition, % at 10 µM; hit rate 5% among 98,000; AID 738, 2007
CYP2C9 inhib: blockers of cytochrome P450 2C9 activity – biochemical, luminescence, ADME assay, primary screen. P11712. CYP2C9 Supersomes, luciferin-H conversion. inhibition, % at 5 µM. hit rate 20% among 96,000. AID 777, 2007;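 active = blocking of liver enzyme CYP2C9 beyond about 50% at 5 µM, limit read from the data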
PostGolgi yeast: phenotypic screen on post-Golgi transport, primary screen. post-Golgi transport phenotypic cell assay. inhibition, % at 10 µM. hit rate 0.9% among 98,000. AID 739, 2007;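 also: yeast cells grown in 1536-well plates; yeast grown about 18 h at 30C before absorbance read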
CYP2C19 inhib: blockers of cytochrome P450 2C19 activity – biochemical, luminescence, ADME assay, primary screen; inhibition, % at 5 µM; CYP2C19 Supersomes, luciferin-H EGE luminescence, 30 min; P33261; hit rate 21% among 96,000;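 active = CYP2C19 inhibition above a set limit at 5 µM in the primary screen, cut at about 50% in these data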;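 also: plate controls were negative control wells for no effect and 2.5 mM tranylcypromine positive control for full effect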
CYP2C19 act: human CYP2C19 activators, primary screen, biochemical, luminescence; recombinant CYP2C19, luciferin-H EGE luminescence; stronger effect = higher value; 0 = fully inhibited enzyme, 1 = untreated enzyme; activation factor at 5 µM; 96,000 tested, under 10 active;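 active = activation factor of at least 2 at 5 µM in the primary screen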;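 also: 0 = wells with 2.5 mM tranylcypromine and 1 = vehicle-only wells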
An asterisk follows results filed as active; nt = no result given. Rule as the data show it, unless noted: active = inhibition above about 30%; inactive = the rest.

SMILES | CYP2C9 act | PostGolgi ctrl | CYP2C9 inhib | PostGolgi yeast | CYP2C19 inhib | CYP2C19 act
Cc1ccc(CNC(=O)CC2C(=O)Nc3c2c(=O)n(C)c(=O)n3Cc2ccccc2)cc1 (configuration not stated) | 0.8 | 1 | 22 | 7 | 0 | 1
C=CCSc1nnc(NC(=O)c2cccc(S(=O)(=O)N3CCOCC3)c2)s1 | 0.9 | -4 | 9 | 3 | -12 | 1.1
COc1cccc(Nc2nc(N)nc(-c3oc4ccccc4c3C)n2)c1 | 0.7 | 77* | 32 | 26 | -5 | 1.1
CCOC(=O)c1c(C)[nH]c(C(=O)COC(=O)CSC)c1C | 0.4 | 1 | 56* | 2 | 41 | 0.6
Cc1cc(C)cc(Nc2ncc3c(n2)CC(c2ccco2)CC3=O)c1 (configuration not stated) | 0.4 | 2 | 58* | 5 | 37 | 0.6
COc1ccc([N+](=O)[O-])cc1NC(=S)NC(NC(=O)Cc1ccc(OC)c(OC)c1)C(Cl)(Cl)Cl (configuration not stated) | 0.4 | 9 | 58* | -6 | 31 | 0.7
COCCN1C(=O)c2oc3ccccc3c(=O)c2C1c1cccc(O)c1 (configuration not stated) | 0.6 | 32* | 43 | 6 | 55* | 0.4
C=CCOc1ccc(CNC(C)(C)CO)cc1OCC | 0.9 | 6 | 15 | -2 | 40 | 0.6
Cc1cccc(NC(=O)CSc2nc3ccccc3c3nc(CCc4c(C)n[nH]c4C)nn23)c1 | 0.1 | 17 | 88* | 0 | 66* | 0.3
COc1ccc(-c2cc(NCc3ccccn3)n3ncnc3n2)cc1 | 0.9 | 14 | 8 | 18 | 8 | 0.9
COc1ccc(C(=O)OCC(=O)Nc2ccc(OC(F)F)cc2)c(OC)c1 | 0.8 | 7 | 17 | -2 | 28 | 0.7
CCCC(=O)c1c[nH]c(C(=O)NCc2ccco2)c1 | 1 | -4 | 4 | -3 | 11 | 0.9
Cc1cccc(CC(Cc2nc3ccccc3[nH]2)c2nc3ccccc3[nH]2)c1 (configuration not stated) | 0.1 | 26 | 88* | -8 | 93* | 0.1
CCCc1[nH]nc2c1C(c1ccc(OC(=O)N3CCOCC3)c(OC)c1)C(C#N)=C(N)O2 (configuration not stated) | 1 | 1 | 4 | 1 | 2 | 1
Cc1ccc(-c2ccc(=O)n(CC(=O)Nc3cccc(C(=O)N4CCN(C)CC4)c3)n2)cc1 | 1 | 1 | 2 | -1 | 9 | 0.9
O=C(N/N=C/c1ccc(Cl)cc1)c1sccc1OCc1ccc(F)cc1 | 0.5 | 27 | 48 | 5 | 4 | 1
Cc1ccc(C(=O)NCc2cccs2)cc1S(=O)(=O)N1CCCCC1 | 0.4 | 9 | 56* | 1 | 38 | 0.6
CCN(CCNS(=O)(=O)c1ccc2c(c1)oc(=O)n2C)c1ccccc1 | 1.9 | 3 | -86 | 0 | 65* | 0.3
Cc1sc(NC(=O)c2ccco2)c(CN2CCN(c3ccccc3)CC2)c1C | 0.2 | 9 | 80* | 2 | 72* | 0.3
O=C(CSc1nnc(-c2ccc(O)cc2)n1Cc1ccco1)N1CCc2ccccc2C1 | 0.5 | 3 | 50* | 2 | 62* | 0.4
COc1ccccc1NC(=O)COc1ccc(CO)cc1Cl | 0.1 | 20 | 92* | -14 | 97* | 0
COc1cc(N/C(=N/S(=O)(=O)c2ccccc2)c2ccccc2)ncn1 | 0.9 | 11 | 8 | -4 | -7 | 1.1
O=C(CCCOc1ccccc1)N1CCc2ccccc2C1 | 0.5 | 12 | 50 | -4 | 83* | 0.2
CCN(CC)S(=O)(=O)c1ccccc1/C=N\O | 0.9 | -3 | 10 | -7 | 49 | 0.5
Nc1nc2ccccc2n1CCOc1ccccc1Cl | 0.7 | -2 | 30 | 1 | 56* | 0.4
SMILES | CYP2C9 act | PostGolgi ctrl | CYP2C9 inhib | PostGolgi yeast | CYP2C19 inhib | CYP2C19 act
CC1(C)C(c2ccccc2)=[N+]([O-])CN1O | 1.1 | -1 | -9 | -3 | -4 | 1
O=C(NCc1ccccc1)NS(=O)(=O)c1ccccc1Cl | 0.6 | -4 | 37 | 30* | -18 | 1.2
CC(C)CN(CC(C)C)C(=O)Cc1coc2ccc3ccccc3c12 | 0.9 | 14 | 12 | -11 | 40 | 0.6
Cc1ccnc(NC2OC(=O)c3ccccc32)c1 (configuration not stated) | 1.2 | 10 | -16 | 2 | 16 | 0.8
Cc1noc(/C=C/c2ccco2)c1S(=O)(=O)N1CCC(C(=O)NCc2ccco2)CC1 | 0.8 | 22 | 21 | 28 | 4 | 1
CCOc1ccccc1-c1nc(-c2ccc(NC(=O)c3ccc(Br)o3)cc2)no1 | 1.3 | -2 | -34 | -16 | 77* | 0.2
CO/N=C/c1ccc(N2CCN(C(=O)c3ccc(Cl)cc3Cl)CC2)c([N+](=O)[O-])c1 | 0.7 | 19 | 30 | -3 | 26 | 0.7
CCOc1cc(C2CC(=O)NC(SCC)=C2C#N)ccc1O (configuration not stated) | 0.7 | 0 | 27 | 4 | 33 | 0.7
O=C(CCCCn1c(=S)[nH]c2ccsc2c1=O)NCc1ccco1 | 0.3 | 2 | 67* | 3 | 33 | 0.7
O=C(OCC(=O)N1CCCCC1)c1cc2ccccc2cc1O | 1.1 | 16 | -5 | -6 | 76* | 0.2
Brc1ccc(-c2nc3ncccn3c2NC2CCCCC2)o1 | 0.4 | 45* | 56* | 4 | 48 | 0.5
CCOC(=O)C1CCCN(C(=O)c2cc(Cl)ccc2Cl)C1 (configuration not stated) | 0.1 | 22 | 94* | -3 | 97* | 0
Cn1c(=O)c2c(nc(Br)n2CCCc2ccccc2)n(C)c1=O | 1 | 2 | -2 | -1 | 18 | 0.8
CCCS(=O)(=O)N1CCN(C(=O)COc2ccc(OC)cc2)CC1 | 0.8 | 0 | 16 | -4 | 12 | 0.9
FC(F)(F)C(F)(F)C(F)(F)c1nnc2ccc(N3CCOCC3)nn12 | 0.2 | 6 | 76* | -5 | 76* | 0.2
O=C(NC1=NCCS1)c1ccc(Br)s1 | 1 | 4 | -1 | -10 | -4 | 1
COc1ccccc1NC(=O)c1ccccc1NS(C)(=O)=O | 0.8 | 8 | 19 | 1 | -2 | 1
C=CCC(c1ccccc1F)N(CCN1CCOCC1)C(=O)Nc1cccc(Cl)c1 (configuration not stated) | 0.1 | 26 | 87* | 2 | 31 | 0.7
Cc1ccc(-c2nnn(CC(=O)N(c3ccccc3)C(C(=O)NC3CCCC3)c3ccco3)n2)o1 (configuration not stated) | 1.1 | 2 | -7 | 0 | 19 | 0.8
C=CCOC(=O)c1ccc(-n2cncn2)nc1 | 0.7 | 7 | 31 | -2 | 80* | 0.2
CN(C)c1ccc(C2C3C(=O)N(c4ccc(C(=O)O)cc4)C(=O)C3ON2c2ccccc2)cc1 (configuration not stated) | 0.9 | 1 | 11 | -5 | 1 | 1
CC(C)(C)NC(=O)c1ccncc1 | 1.1 | 3 | -8 | 3 | -17 | 1.2

Screens: PubChem, several laboratories
